# Unmarked numbers belong to inactive results. Results filed as inconclusive are left out. A call without a number means that no potency is given here. Activity calls are given as the source filed them. Unless noted, calls come from the whole dose curve; as a rule, active = well fitted curve in the direction sought with a large enough effect; inconclusive = small, poorly fitted or top-dose-only effect, or another doubt; inactive = no such curve, though single readings can be large; an effect the other way counts as inactive or inconclusive.
# How the values were obtained:
# [1] = NCATS anti-infectives library activity on the primary C. elegans qHTS viability assay (AID 1745855; calls by dose curve; note: potency is the fitted concentration of half-maximal effect); settings: C. elegans worm area imaging, day 7
# Summary of the method: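 Viability is taken from GFP fluorescence of PE254-GFP-FLuc C. elegans imaged by laser cytometry over 7 days. Ten L1 worms per well grow at 21 °C on TOP10 E. coli capsules with titrated compound; levamisole marks toxicity.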
# [2] = Viability counterscreen for antagonist of constitutive androstane receptor (CAR) against the NCATS DSHEA and TCM libraries (AID 1794837); settings: CAR reporter cell line viability counterscreen, qHTS; series mostly up to 40 µM;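 note: compound exposure lasted 24 h before viability reading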
# Summary of the method: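 Cell viability, CellTiter-Fluor, Ex/Em 405/540 nm, 1 h at 37C. HepG2-CYP2B6-hCAR, 2,500 cells/well; cpds + CITCO 48 uM final (antagonist mode), 24 h, 37C/5% CO2.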
# [3] = Viability counterscreen for agonist of constitutive androstane receptor (CAR) against the NCATS DSHEA and TCM libraries (AID 1794838); settings: HepG2 cell viability counterscreen, CAR agonist assay, co-treated with 0.75 µM CAR antagonist; series mostly up to 40 µM
# Summary of the method: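 Viability by CellTiter-Fluor fluorescence, 405/540 nm, after 1 h at 37C. HepG2-CYP2B6-hCAR cells were exposed 24 h to test substances in presence of 0.75 uM PK11195 (final).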
# [4] = biological target: Nuclear receptor subfamily 1 group I member 3 (Homo sapiens) (UniProt Q14994); test: Primary qHTS for agonist of constitutive androstane receptor (CAR) against the NCATS DSHEA and TCM libraries (AID 1794839); settings: CAR agonist reporter cells, qHTS luminescence, CAR antagonist co-added at 0.75 µM; series mostly up to 40 µM;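 note: HepG2 cells expressing human CAR with a CYP2B6 reporter plus PK11195 antagonist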
# Sequence of Nuclear receptor subfamily 1 group I member 3 (Homo sapiens) (Q14994 whole entry, looked up): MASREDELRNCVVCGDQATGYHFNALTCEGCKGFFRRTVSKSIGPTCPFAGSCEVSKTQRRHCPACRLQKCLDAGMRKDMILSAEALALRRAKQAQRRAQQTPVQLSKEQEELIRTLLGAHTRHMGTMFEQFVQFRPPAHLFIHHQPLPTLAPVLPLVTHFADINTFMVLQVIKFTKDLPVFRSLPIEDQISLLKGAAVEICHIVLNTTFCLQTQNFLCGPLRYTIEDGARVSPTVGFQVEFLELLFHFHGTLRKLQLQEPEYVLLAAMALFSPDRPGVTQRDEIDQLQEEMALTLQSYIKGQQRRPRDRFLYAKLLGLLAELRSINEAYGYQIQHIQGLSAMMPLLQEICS
# Summary of the method: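 Luminescence from ONE-Glo luciferase was the agonist read-out in HepG2-CYP2B6-hCAR cells exposed 24 h to test substances. Wells also held the CAR antagonist PK11195 at 0.75 µM final. Viability was by CellTiter-Fluor fluorescence.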
# [5] = HepG2 viability counterscreen (readout 2: ATP content) against the NCATS DSHEA and TCM libraries (AID 1794840); settings: ATP content luminescence; series mostly up to 27.3 µM
# Summary of the method: (§1)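 1,000 HepG2 cells/well, 4 h attach; compounds ~24 h, 37C/5% CO2. Readout 1: GF-AFC 25 uM final, 30 min, fluorescence 380/510 nm. Readout 2: CellTiter-Glo, 30 min RT, luminescence.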
# [6] = HepG2 viability counterscreen (readout 1: protease activity) against the NCATS DSHEA and TCM libraries (AID 1794841); settings: qHTS concentration series; series mostly up to 27.3 µM;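 note: cells exposed to compounds for about 24 h before the protease read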
# Summary of the method: as §1
# [7] = biological target: Glutathione peroxidase 1 (Homo sapiens) (UniProt P07203); test: Primary qHTS Assay for Inhibitors of Recombinant Selenoprotein Glutathione Peroxidase 1 (GPX1) (AID 1845191); settings: recombinant GPX1, GR-coupled NADPH fluorescence, 15 min; series mostly up to 27.7 µM; note: nearly all actives have a fitted effect of over 65% in size
# Sequence of Glutathione peroxidase 1 (Homo sapiens) (P07203 whole entry, looked up): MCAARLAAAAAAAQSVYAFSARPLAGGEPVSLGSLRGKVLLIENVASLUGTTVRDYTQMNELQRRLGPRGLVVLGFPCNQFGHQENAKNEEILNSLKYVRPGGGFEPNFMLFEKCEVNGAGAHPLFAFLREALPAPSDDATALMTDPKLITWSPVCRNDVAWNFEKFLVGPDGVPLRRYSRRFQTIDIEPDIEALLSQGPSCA
# Summary of the method: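 10 nM GPX1 + cpd, 30 min RT; start w/ 1 mM GSH, 0.5 mM cumene hydroperoxide, 0.5 mM NADPH, 100 nM GR, 0.01% BSA; buffer 50 mM Tris-HCl pH 7.5, 2 mM EDTA, 150 mM NaCl; Fl 340/450, 0 & 15 min.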
# [8] = biological target: Phospholipid hydroperoxide glutathione peroxidase GPX4 (Homo sapiens) (UniProt P36969); test: Primary qHTS Assay for Inhibitors of Recombinant Selenoprotein Glutathione Peroxidase 4 (GPX4) (AID 1845192); settings: recombinant GPX4, GR-coupled NADPH fluorescence, 15 min; series mostly up to 27.8 µM; note: nearly all actives have a fitted effect of over 65% in size
# Sequence of Phospholipid hydroperoxide glutathione peroxidase GPX4 (Homo sapiens) (P36969 whole entry, looked up): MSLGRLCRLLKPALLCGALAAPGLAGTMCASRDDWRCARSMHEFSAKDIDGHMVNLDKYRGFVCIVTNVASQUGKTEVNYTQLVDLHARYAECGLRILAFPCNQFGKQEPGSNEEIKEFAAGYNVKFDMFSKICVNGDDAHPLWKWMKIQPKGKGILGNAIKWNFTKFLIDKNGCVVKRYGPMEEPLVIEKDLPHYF
# Summary of the method: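 NADPH consumption, followed by fluorescence at 340/450 nm between 0 and 15 min, reports GPX4 activity via coupled glutathione reductase (100 nM). Enzyme 200 nM was pre-exposed to compound 30 min; 0.5 mM cumene hydroperoxide and 1 mM GSH served as substrates.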
# [9] = biological target: Luciferin 4-monooxygenase (Photinus pyralis) (UniProt P08659); test: Primary firefly luciferase (FLuc) qHTS assay for identification of artifact compounds. (AID 1845220); settings: purified firefly luciferase, luminescence, 5 min; series mostly up to 54.1 µM; note: nearly all actives have a fitted effect of over 60% in size
# Summary of the method: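 Cell-free, 1536-well qHTS. Buffer pH 7.6 with 0.01% Tween-20 and 0.05% BSA; 10 uM D-luciferin, 10 uM ATP; 10 nM P. pyralis luciferase; luminescence after 5 min.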
compound,measurement,setting,value
Cc1noc2c1-c1ccccc1C(c1ccc(Cl)cc1)=N[C@H]2CC(N)=O,Potency,[1],5.15 µM (active)
O=C(OCC1=C[C@@H](O)[C@@H]2C=CO[C@@H](O[C@@H]3O[C@H](CO)[C@@H](O)[C@H](O)[C@H]3O)[C@H]12)c1ccc(O)cc1,outcome,[2],inactive
same,outcome,[3],inactive
same,outcome,[4],inactive
same,outcome,[5],inactive
same,outcome,[6],inactive
CC(=O)O[C@@H]1C[C@@H](C)[C@](O)(CCC2=CC(=O)OC2)[C@@]2(C)CCCC(C)(C)C12 (some centres not stated),outcome,[2],inactive
same,outcome,[3],inactive
same,outcome,[4],inactive
same,outcome,[5],inactive
same,outcome,[6],inactive
CC(C)=C1CC2[C@](C)(CC[C@@H](OC(=O)C3(C)OC3C)[C@@]2(C)O)CC1=O (some centres not stated),Potency,[7],inactive
same,Potency,[8],inactive
same,Potency,[9],inactive
C=CC1(C)C=C2CC[C@H]3[C@@](C)(C(=O)O)CCC[C@]3(C)C2CC1 (some centres not stated),Potency,[7],inactive
same,Potency,[8],inactive
same,Potency,[9],inactive
CC1OC(O[C@H]2CC[C@@]3(C)C(CC[C@]4(C)C3CC=C3C5CC(C)(C)CC[C@]5(C(=O)OC5OC(CO)C(OC6OCC(OC7OCC(O)C(O)C7O)C(O)C6O)C(O)C5O)CC[C@]34C)C2(C)C)C(O)C(O)C1OC1OC(CO)C(O)C(OC2OC(CO)C(O)C(O)C2O)C1O (some centres not stated),Potency,[7],inactive
same,Potency,[8],inactive
same,outcome,[9],inactive [at 11.6 µM]
COC(=O)[C@H](Cc1ccc([N+](=O)[O-])cc1)NC(=O)c1cccc2ccccc12,Potency,[7],inactive
same,Potency,[8],inactive
same,Potency,[9],inactive
O=C(CCCCC1CCCCC1)N1CCC(c2cnc[nH]2)CC1,Potency,[7],inactive
same,Potency,[8],inactive
same,Potency,[9],inactive
C=C1C(=O)OC[C@H]2C(C(=O)O)=CC3CC(C)(C)C[C@@]132 (some centres not stated),Potency,[7],inactive
same,Potency,[8],inactive
same,Potency,[9],inactive
CC(=O)OC1CC(=O)C2(C)C3CC4=C(OC(C)CC4=O)OC3(C)CCC2C1(C)C (configuration not stated),Potency,[7],inactive
same,Potency,[8],inactive
same,Potency,[9],inactive
C=C1CCc2occ(C)c2[C@H]2[C@H]1[C@@]13O[C@@]1(C[C@@H](C)[C@H]3OC(C)=O)[C@H]1O[C@@]21C,Potency,[7],inactive
same,Potency,[8],inactive
same,Potency,[9],inactive
C[C@@]1(O)[C@H](O)[C@@H](CO)O[C@H]1n1cnc2c(=O)[nH]c(N)nc21,Potency,[7],inactive
same,Potency,[8],inactive
same,Potency,[9],inactive
CC[C@@H](Nc1c(Nc2cccc(C(=O)N(C)C)c2O)c(=O)c1=O)c1ccc(C)o1,Potency,[7],inactive
same,Potency,[8],inactive
same,Potency,[9],inactive
O=C(OC[C@H]1O[C@@H](Oc2ccccc2CO)[C@H](O)[C@@H](O)[C@@H]1O)c1ccccc1,Potency,[7],inactive
same,Potency,[8],inactive
same,Potency,[9],inactive
COC(=O)C1=CO[C@@H](O[C@@H]2O[C@H](CO[C@@H]3O[C@H](CO)[C@@H](O)[C@H](O)[C@H]3O)[C@@H](O)[C@H](O)[C@H]2O)[C@@H]2C(CO)=CC[C@H]12,Potency,[7],inactive
same,Potency,[8],inactive
same,Potency,[9],inactive
C=C(C)C1Cc2c(ccc3c2OCC(c2ccc(O)cc2O)C3)O1 (configuration not stated),Potency,[7],inactive
same,Potency,[8],inactive
same,Potency,[9],inactive
Cc1ccccc1-n1nc(-c2c(-c3ccc(F)cc3)nn3c2NC[C@@H](CO)C3)ccc1=O,Potency,[7],inactive
same,Potency,[8],inactive
same,Potency,[9],inactive
O=C(OCC(O)CO[C@@H]1O[C@H](C(=O)O)[C@@H](O)[C@H](O)[C@H]1O)c1ccccc1 (some centres not stated),Potency,[7],inactive
same,Potency,[8],inactive
same,Potency,[9],inactive
C/C=C1/[C@H](O[C@@H]2O[C@H](CO)[C@@H](O)[C@H](O)[C@H]2O)OC=C(C(=O)OC)[C@H]1CC(=O)OCCc1ccc(O)c(O)c1,Potency,[7],inactive
same,Potency,[8],inactive
same,Potency,[9],inactive
C[C@@H]1O[C@@H](OC[C@H]2O[C@@H](OCc3ccccc3)[C@H](O)[C@@H](O)[C@@H]2O)[C@H](O)[C@H](O)[C@H]1O,Potency,[7],inactive
same,Potency,[8],inactive
same,Potency,[9],inactive
CC1=CC2=C(C)C(=O)C(C)(O)C(O)C2CO1 (configuration not stated),Potency,[7],inactive
same,Potency,[8],inactive
same,Potency,[9],inactive
CC(=O)OC1CC(C(C)(C)O)OC2CCC3(C)OC4=C(C(=O)C=C5C(C)C(OC(C)=O)C6(C)C(C)OC546)C(O)C3C12C (configuration not stated),Potency,[7],inactive
same,Potency,[8],inactive
same,Potency,[9],inactive
CC(=O)OCC1=CCC2C(C)(C)CCCC2(C)C12CCC(C)(CC(=O)O)O2 (configuration not stated),Potency,[7],inactive
same,Potency,[8],inactive
same,Potency,[9],inactive
O=C(O)CCc1ccc(NCc2cccc3c2CCCN3CCOc2ccccc2)cc1F,Potency,[7],inactive
same,Potency,[8],inactive
same,Potency,[9],inactive
COc1ccccc1CN[C@H]1CCCN[C@H]1c1ccccc1,Potency,[7],inactive
same,Potency,[8],inactive
same,Potency,[9],inactive
CC(O)C1CCC2C3CCC4CC(OC5OC(C(=O)O)C(O)C(O)C5O)CCC4(C)C3CCC12C (configuration not stated),Potency,[7],inactive
same,Potency,[8],inactive
same,Potency,[9],inactive
C=C1CCC2[C@](C)(CCC[C@]2(C)C(=O)O)[C@H]1CC/C(C)=C/C(=O)OC (some centres not stated),Potency,[7],inactive
same,Potency,[8],inactive
same,Potency,[9],inactive
O=C(O)CCc1cc2ccoc2cc1O[C@@H]1O[C@H](CO)[C@@H](O)[C@H](O)[C@H]1O,Potency,[7],inactive
same,Potency,[8],inactive
same,Potency,[9],inactive
COc1c(C)c(OCC(O)C(C)(C)O)cc2c1CNC2=O (configuration not stated),Potency,[7],inactive
same,Potency,[8],inactive
same,Potency,[9],inactive
CCC1=C(C)C(=O)C(C)CC12C(=O)CCC2C(=O)O (configuration not stated),Potency,[7],inactive
same,Potency,[8],inactive
same,Potency,[9],inactive

# From PubChem BioAssay (NCATS)
